CYP2C9 inhib – inhibitors of human CYP2C9; CYP2C9 Supersomes, luciferin-H conversion, luminescence; inhibition, % at 5 µM; 96,000 compounds, 20% hits; AID 777;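 active = blocking of liver enzyme CYP2C9 beyond about 50% at 5 µM, limit read from the data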
E-sel TNF inh – TNF alpha driven E-selectin expression inhibition | HUVEC TNFa-induced E-selectin immunofluorescence, high content | inhibition, % at 2 µM | 120,000 compounds, 0.71% hits | AID 1246;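 active = inhibition above the batch mean plus 3 SD, and confirmed as a hit on visual image review, cut at about 43% in these data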;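 also: 0% = TNF-stimulated DMSO wells and 100% = unstimulated control wells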
cytoskel mod – modifiers of cytoskeleton assembly | HUVEC TNFa F-actin phalloidin imaging, high content | inhibition, % at 2 µM | 91,000 compounds, 0.18% hits;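 active = inhibition above the batch mean plus 3 SD and confirmed as a hit by visual image inspection, cut at about 30% in these data, passing the limit was not always enough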
CYP2C19 inh – blocks human cytochrome P450 2C19; P33261; inhibition, % at 5 µM; CYP2C19 Supersomes, luciferin-H EGE luminescence, 30 min; 96,000 compounds, 21% hits;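 active = CYP2C19 inhibition above a set limit at 5 µM in the primary screen, cut at about 50% in these data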;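 also: plate controls were negative control wells for no effect and 2.5 mM tranylcypromine positive control for full effect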
Target sequence (P33261 whole entry, looked up): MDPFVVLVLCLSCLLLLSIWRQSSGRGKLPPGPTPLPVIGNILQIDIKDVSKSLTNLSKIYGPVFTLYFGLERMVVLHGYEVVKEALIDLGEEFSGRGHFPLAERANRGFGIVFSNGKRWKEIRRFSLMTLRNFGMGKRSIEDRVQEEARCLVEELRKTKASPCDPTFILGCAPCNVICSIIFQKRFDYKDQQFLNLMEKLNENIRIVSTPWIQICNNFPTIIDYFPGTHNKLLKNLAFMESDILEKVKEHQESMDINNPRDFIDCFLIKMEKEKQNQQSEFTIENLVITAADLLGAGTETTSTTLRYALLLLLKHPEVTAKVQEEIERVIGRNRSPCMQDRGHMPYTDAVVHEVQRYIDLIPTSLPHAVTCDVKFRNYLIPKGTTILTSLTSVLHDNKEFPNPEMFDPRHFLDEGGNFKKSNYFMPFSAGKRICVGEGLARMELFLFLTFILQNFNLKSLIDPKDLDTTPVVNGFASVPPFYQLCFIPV
CYP2C19 act – cytochrome P450 2C19 (human) activation; P33261; recombinant CYP2C19, luciferin-H EGE luminescence; active compounds read high; 0 = fully inhibited enzyme, 1 = untreated enzyme; activation factor at 5 µM; 96,000 tested, under 10 active; AID 1025;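 active = activation factor of at least 2 at 5 µM in the primary screen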;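 also: 0 = wells with 2.5 mM tranylcypromine and 1 = vehicle-only wells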
CYP2C9 act – activators of human CYP2C9; recombinant CYP2C9, luciferin-H conversion, luminescence; active compounds read high; factor 1 = untreated enzyme, 0 = blocked; AID 1024; 96,000 compounds, 1.4% hits; activation factor at 5 µM;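 active = activation factor of 2 or more for CYP2C9 at a 5 µM dose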;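 also: 0 = sulfaphenazole-blocked wells and 1 = vehicle-only wells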
Active calls of the source: *. This is a sample that favours compounds with a hit; in the whole collection about 22% have one here.

How did O=C(NCc1ccccn1)c1cc(-c2ccccc2)on1 do in these assays?
CYP2C9 inhib: -16.2; E-sel TNF inh: -17.2; cytoskel mod: -6.2; CYP2C19 inh: 11.0; CYP2C19 act: 0.9; CYP2C9 act: 1.2

What do the screens show for `C#CCSc1nnc(CSc2nc3ccccc3s2)n1-c1ccccc1`?
CYP2C9 inhib: 99.2*; E-sel TNF inh: 14.7; cytoskel mod: -7.5; CYP2C19 inh: 85.4*; CYP2C19 act: 0.1; CYP2C9 act: 0

How did Cc1cc(-c2ccccc2)nc(N(C)NC(=O)c2c(F)cccc2F)c1S(C)(=O)=O do in these assays?
CYP2C9 inhib: 69.4*; E-sel TNF inh: 5.8; cytoskel mod: 22.6; CYP2C19 inh: 50.7*; CYP2C19 act: 0.5; CYP2C9 act: 0.3

What do the screens show for `CC(NC(=O)CCCN1C(=O)c2ccccc2C1=O)c1ccc2c(c1)CCCC2` (configuration not stated)?
CYP2C9 inhib: 89.7*; E-sel TNF inh: -28.7; cytoskel mod: 14.2; CYP2C19 inh: 82.9*; CYP2C19 act: 0.2; CYP2C9 act: 0.1

How did CSc1nc(C)cc(OCC(=O)N2CCOCC2)n1 do in these assays?
CYP2C9 inhib: -45.9; E-sel TNF inh: -30.4; cytoskel mod: -2.2; CYP2C19 inh: 5.9; CYP2C19 act: 0.9; CYP2C9 act: 1.5

What do the screens show for `CC(Sc1nc(-c2ccccc2)cc(C(F)(F)F)n1)C(=O)NCc1ccco1` (configuration not stated)?
CYP2C9 inhib: -57.4; E-sel TNF inh: -1.2; cytoskel mod: 10.3; CYP2C19 inh: -1.8; CYP2C19 act: 1; CYP2C9 act: 1.6

Results for COc1cc(CNCC(O)c2ccccc2)ccc1OCc1ccc(Cl)nc1 (configuration not stated) ?
CYP2C9 inhib: 39.0; E-sel TNF inh: 13.7; cytoskel mod: 4.7; CYP2C19 inh: 42.2; CYP2C19 act: 0.6; CYP2C9 act: 0.6

How did O=C(CS(=O)(=O)Cc1ccccc1)Nc1nc2ccccc2s1 do in these assays?
CYP2C9 inhib: 54.7*; E-sel TNF inh: -4.5; cytoskel mod: -0.5; CYP2C19 inh: 54.2*; CYP2C19 act: 0.5; CYP2C9 act: 0.5

What do the screens show for `CC(C)C(C)NC(=O)COc1ccc(-c2ccccc2)cc1` (configuration not stated)?
CYP2C9 inhib: 87.2*; E-sel TNF inh: 6.2; cytoskel mod: -9.6; CYP2C19 inh: 18.0; CYP2C19 act: 0.8; CYP2C9 act: 0.1

How did Cc1ccc(NC(=O)NC2=N/C(=C(/C#N)C(=O)N3CCCC3)c3ccccc32)cc1 do in these assays?
CYP2C9 inhib: 98.2*; CYP2C19 inh: 89.0*; CYP2C19 act: 0.1; CYP2C9 act: 0

Results for Cc1ccc(S(=O)(=O)NCC(=O)OCC(=O)NC(=O)NC2CCCC2)cc1 ?
E-sel TNF inh: -32.9

How did O=C(N1CCNCC1)N1CCOCC1 do in these assays?
CYP2C9 inhib: -9.6; E-sel TNF inh: 18.3; cytoskel mod: 1.3; CYP2C19 inh: 9.9; CYP2C19 act: 0.9; CYP2C9 act: 1.1

How did CC(CN1CCCCC1)OC(=O)Cc1ccc(Cl)cc1 (configuration not stated) do in these assays?
CYP2C9 inhib: 5.6; E-sel TNF inh: -11.6; cytoskel mod: -13.0; CYP2C19 inh: 60.0*; CYP2C19 act: 0.4; CYP2C9 act: 0.9

Results for O=C(CCS(=O)(=O)c1ccc(Br)cc1)N1CCN(c2ccccc2)CC1 ?
CYP2C9 inhib: 38.9; E-sel TNF inh: -5.5; CYP2C19 inh: 16.2; CYP2C19 act: 0.8; CYP2C9 act: 0.6

What do the screens show for `Cc1c(NS(=O)(=O)c2ccccc2)c(=O)n(-c2ccccc2)n1C`?
CYP2C9 inhib: 21.5; E-sel TNF inh: 19.6; cytoskel mod: 3.0; CYP2C19 inh: 53.4*; CYP2C19 act: 0.5; CYP2C9 act: 0.8

How did CCOC(=O)c1sc2nc(CC(=O)OC)nc(NCC(=O)OC)c2c1C do in these assays?
CYP2C9 inhib: -4.1; E-sel TNF inh: -5.6; cytoskel mod: 5.3; CYP2C19 inh: -1.9; CYP2C19 act: 1; CYP2C9 act: 1

Results for c1ccc(-c2cnnc(N3CCCCC3)n2)cc1 ?
CYP2C9 inhib: 42.8; cytoskel mod: 3.0; CYP2C19 inh: 83.3*; CYP2C19 act: 0.2; CYP2C9 act: 0.6

How did CCOc1ccccc1C(=O)N1CCC(n2nnc3cc(C)ccc32)CC1 do in these assays?
CYP2C9 inhib: 19.6; E-sel TNF inh: 4.7; cytoskel mod: -6.7; CYP2C19 inh: 21.0; CYP2C19 act: 0.8; CYP2C9 act: 0.8

How did Cc1c(N(C(=O)Nc2ccccc2)C2=NCC(C)S2)c(=O)n(-c2ccccc2)n1C (configuration not stated) do in these assays?
CYP2C9 inhib: 74.2*; cytoskel mod: 3.7; CYP2C19 inh: 32.1; CYP2C19 act: 0.7; CYP2C9 act: 0.3

What do the screens show for `COc1ccccc1C1C2=C(N=c3s/c(=C/c4cccc(OCC(=O)O)c4)c(=O)n31)c1ccccc1CC2` (configuration not stated)?
E-sel TNF inh: -6.1

How did Cc1occc1-c1nnc(SCC(=O)NCc2cccs2)n1-c1ccc(F)cc1 do in these assays?
CYP2C9 inhib: 63.0*; cytoskel mod: -30.7; CYP2C19 inh: 42.6; CYP2C19 act: 0.6; CYP2C9 act: 0.4

Results for Nc1ccccc1C(=O)Nc1cccc(C(=O)O)c1 ?
CYP2C9 inhib: 13.6; cytoskel mod: -34.8; CYP2C19 inh: 59.1*; CYP2C19 act: 0.4; CYP2C9 act: 0.9

Results for O=C(Cc1ccc(Cl)cc1)c1c[nH]c(C(=O)NCCCn2ccnc2)c1 ?
E-sel TNF inh: -40.2

What do the screens show for `O=C(Nc1nc2ccc(S(=O)(=O)N3CCCC3)cc2s1)C1CCCCC1`?
CYP2C9 inhib: 63.5*; E-sel TNF inh: -2.6; cytoskel mod: -3.5; CYP2C19 inh: 3.5; CYP2C19 act: 1; CYP2C9 act: 0.4

How did N#C/C(=C/c1ccc(CNS(=O)(=O)c2ccccc2)o1)C(N)=O do in these assays?
E-sel TNF inh: 3.1

What do the screens show for `O=C(COC(=O)C1(c2ccccc2)CC1)N1CCN(c2ccc(F)cc2)CC1`?
CYP2C9 inhib: -6.5; cytoskel mod: -52.4; CYP2C19 inh: 76.6*; CYP2C19 act: 0.2; CYP2C9 act: 1.1

Results for CCOC(=O)N1CCN(C(=O)c2cc3sccc3n2C)CC1 ?
CYP2C9 inhib: -17.0; E-sel TNF inh: 28.3; CYP2C19 inh: 86.5*; CYP2C19 act: 0.1; CYP2C9 act: 1.2

What do the screens show for `Cc1ccc(-c2nc(-c3cccnc3)no2)c(C)c1`?
CYP2C9 inhib: 14.1; E-sel TNF inh: 33.4; cytoskel mod: -5.7; CYP2C19 inh: 52.4*; CYP2C19 act: 0.5; CYP2C9 act: 0.9

Results for O=C(c1ccc(Cl)cc1)c1c[nH]c(C(=O)C(Cl)(Cl)Cl)c1 ?
CYP2C9 inhib: 48.7; E-sel TNF inh: -2.7; cytoskel mod: -7.1; CYP2C19 inh: 26.6; CYP2C19 act: 0.7; CYP2C9 act: 0.5

What do the screens show for `CC(C)(O)C#Cc1ccccc1C(=O)NC(CC(N)=O)C(=O)O` (configuration not stated)?
CYP2C9 inhib: -8.3; E-sel TNF inh: -31.9; cytoskel mod: -2.7; CYP2C19 inh: -3.9; CYP2C19 act: 1; CYP2C9 act: 1.1

From PubChem
